LYPLA1 inh: LYPLA1 inhibitors, primary screen, counter-screen for PME1 inhibitor project, biochemical, fluorescence polarization, FP-Rh probe ABPP; inhibition, % at 5.9 µM; AID 2174, 2009; recombinant LYPLA1; actives 0.16% (n = 320,000); Acyl-protein thioesterase 1 (Homo sapiens), O75608;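 active = inhibition above the mean of all tested compounds plus 3 SD, set per campaign, cut at about 14% in these data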;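 note: inhibitors block serine hydrolase probe labeling of LYPLA1 so polarization falls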
Fam108B counter: mouse Fam108B serine hydrolase inhibitors, primary screen, counter-screen for RBBP9 inhibitor project, biochemical, fluorescence polarization | recombinant Fam108B, FP-Rh probe fluorescence polarization | inhibition, % at 9.51 µM | actives 0.33% (n = 300,000);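 active = inhibition above the screen mean inhibition plus 3 SD, computed separately per campaign, cut at about 18% in these data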;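 note: inhibitors lower polarization as less probe binds the enzyme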
PME-1 primary: PME-1 inhibitors via competitive probe labeling, primary screen, biochemical, fluorescence polarization, FP-Rh probe, HTS; recombinant PME-1; inhibition, % at 5.9 µM; actives 0.53% (n = 320,000); Protein phosphatase methylesterase 1 (Homo sapiens), Q9Y570;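 active = inhibition above the campaign mean of all compounds plus 3 SD, cut at about 26% in these data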;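 note: competitive labeling of PME-1 active site by serine hydrolase directed probe; inhibitors block probe labeling so polarization falls and inhibition rises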
Target sequence (Q9Y570 whole entry, looked up): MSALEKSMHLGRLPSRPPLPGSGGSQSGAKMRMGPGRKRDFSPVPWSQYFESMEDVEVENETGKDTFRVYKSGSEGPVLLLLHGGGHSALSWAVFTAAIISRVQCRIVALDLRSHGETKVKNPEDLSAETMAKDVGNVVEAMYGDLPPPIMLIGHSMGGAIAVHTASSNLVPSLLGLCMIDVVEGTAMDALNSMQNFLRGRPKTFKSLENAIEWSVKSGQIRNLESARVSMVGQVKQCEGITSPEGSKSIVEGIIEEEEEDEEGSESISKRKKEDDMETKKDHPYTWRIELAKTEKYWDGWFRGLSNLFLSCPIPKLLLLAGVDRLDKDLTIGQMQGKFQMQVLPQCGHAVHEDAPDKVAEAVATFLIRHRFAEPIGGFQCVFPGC
GSTO1 counter: inhibitors of recombinant GSTO1, primary screen, counter-screen for RBBP9 inhibitor project, biochemical, fluorescence polarization. activity-based probe fluorescence polarization. inhibition, % at 5.96 µM. actives 1.1% (n = 300,000). AID 1974, 2009;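 active = inhibition above the campaign mean inhibition plus 3 SD, cut at about 35% in these data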
Target sequence (P78417 whole entry, looked up): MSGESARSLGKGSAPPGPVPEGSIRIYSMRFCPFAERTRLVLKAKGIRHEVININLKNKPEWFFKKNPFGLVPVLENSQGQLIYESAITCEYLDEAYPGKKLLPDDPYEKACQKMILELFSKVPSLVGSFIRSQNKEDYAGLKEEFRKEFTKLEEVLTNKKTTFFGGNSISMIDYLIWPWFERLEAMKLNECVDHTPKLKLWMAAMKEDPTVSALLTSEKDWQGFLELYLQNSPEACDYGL
LYPLA2 counter: LYPLA2 inhibitors, primary screen, counter-screen for PME1 inhibitor project, biochemical, fluorescence polarization, FP-Rh probe ABPP | AID 2177, 2009 | inhibition, % at 5.9 µM | recombinant LYPLA2 | actives 0.38% (n = 320,000);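 active = inhibition above the screen-wide mean plus 3 SD, limit set per campaign, cut at about 26% in these data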
PREPL inhibitor: PREPL enzyme inhibitors, primary screen, biochemical, fluorescence polarization; recombinant PREPL, fluorescence polarization activity-based probe; inhibition, % at 5.96 µM; actives 0.68% (n = 320,000)
Fam108b inh conf: mouse Fam108b serine hydrolase inhibitors, confirmation, counter-screen for RBBP9 inhibitor project, biochemical, fluorescence polarization, triplicate. shares compounds with Fam108B counter. recombinant Fam108b, FP-Rh probe fluorescence polarization. inhibition, % at 9.51 µM. actives 44% (n = 930). AID 1978, 2009;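 active = inhibition above a limit from the primary screen, the mean over all compounds plus 3 SD, cut at about 19% in these data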;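 note: inhibitors free the probe so polarization falls as inhibition rises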
Fam108b inh: inhibition of mouse Fam108b by HTS hits, late-stage follow-up, biochemical, gel-based ABPP, soluble recombinant form | shares compounds with Fam108B counter | fluorophosphonate probe | inhibition, % at 20 µM | actives 44% (n = 260) | AID 588649, 2011; in the data active = inhibition above about 40%
GSTO1 confirm: GSTO1 inhibitor hit confirmation, counter-screen for RBBP9 inhibitor project, biochemical, fluorescence polarization, triplicate | shares compounds with GSTO1 counter | recombinant GSTO1, probe fluorescence polarization | inhibition, % at 5.96 µM | actives 54% (n = 2,400);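 active = inhibition above the primary screen's cutoff, its mean inhibition plus 3 SD, cut at about 35% in these data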;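 note: loss of polarization as inhibitors block binding of rhodamine sulfonate ester activity probe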
LYPLA1 confirm: LYPLA1 inhibitors, retest, confirmation, counter-screen for PME1 inhibitor project, biochemical, fluorescence polarization, FP-Rh probe ABPP | shares compounds with LYPLA1 inh | recombinant LYPLA1 | inhibition, % at 5.9 µM | actives 69% (n = 480) | AID 2233, 2010;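 active = mean inhibition across replicates above the hit cutoff set in the primary screen, cut at about 15% in these data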;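 note: loss of FP-Rh probe labeling of LYPLA1 seen as lower polarization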
LYPLA2 conf: LYPLA2 inhibitors, retest, confirmation, counter-screen for PME1 inhibitor project, biochemical, fluorescence polarization, FP-Rh probe ABPP; actives 72% (n = 1,100); recombinant LYPLA2; AID 2232, 2010; inhibition, % at 5.9 µM; shares compounds with LYPLA2 counter;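 active = mean inhibition across replicates above the hit cutoff set in the primary screen, cut at about 26% in these data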;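 note: blocked labeling of the enzyme by serine hydrolase FP-Rh probe lowers polarization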
PREPL inh cf: human PREPL enzyme inhibitors, confirmation, biochemical, fluorescence polarization; shares compounds with PREPL inhibitor; recombinant PREPL, fluorescence polarization activity probe; inhibition, % at 5.96 µM; actives 67% (n = 2,000); AID 2803, 2010
A number is an active result; i = inactive; nt = no result given. Shown are actives, neighbours in structure and some others; about 2% of the full set was active somewhere. Cut-off read from the data, not from the text of the source, unless noted: active = inhibition above about 43%; inactive = the rest.

SMILES	LYPLA1 inh	Fam108B counter	PME-1 primary	GSTO1 counter	LYPLA2 counter	PREPL inhibitor	Fam108b inh conf	PREPL inh cf	others
O=C(NCc1ccccc1)c1ccc2nc(-c3ccco3)c(-c3ccco3)nc2c1	i	19	i	67	i	61	i	43	GSTO1 confirm=i
O=C1CCC([N+](=O)[O-])C(c2cc(Br)ccc2F)N1 (centres undefined)	i	i	i	i	i	i	nt	nt
CC(=O)[C@]1(O)Cc2c(O)c3c(c(O)c2[C@@H](O[C@H]2C[C@H](N)[C@H](O)[C@H](C)O2)C1)C(=O)c1ccccc1C3=O	77	71	72	67	74	66	73	85	Fam108b inh=i;GSTO1 confirm=59;LYPLA1 confirm=78
O=[N+]([O-])c1cc(Cl)cc(/C=N/NC(=S)Nc2ccc(S(=O)(=O)N3CCOCC3)cc2)c1O	i	39	i	i	i	46	31	i
O=C(CN1C(=O)NC2(CCCC2)C1=O)N1CCN(S(=O)(=O)c2cc(Cl)ccc2Cl)CC1	i	nt	i	nt	i	i	nt	nt
CCCn1c(CCC(=O)O)nc2cc(S(=O)(=O)N3CCCC3)ccc21	i	i	i	i	i	i	nt	nt
CCOc1cc(/C=C2\C(=O)N(c3ccc(C(N)=O)cc3)N=C2C)ccc1OC(=O)c1cccs1	i	20	i	73	i	58	i	91
CC(=O)C[C@H](O)CC(=O)[C@H]1OC(=O)[C@H](C)C/C=C\Cc2ccccc21	i	nt	i	nt	i	i	nt	nt
CC(C)NC(=O)C(c1ccc(F)cc1)N(C(=O)CCC(=O)Nc1ccccn1)c1cccc(F)c1 (centres undefined)	i	i	i	i	i	i	nt	nt
CC(C)c1ccc(-c2nc(N3CCCCC3)[nH]c(=O)c2C#N)cc1	i	i	i	i	i	i	nt	nt
C=CCn1c(NS(=O)(=O)c2ccccc2)c(S(=O)(=O)c2ccc(C)cc2)c2nc3ccccc3nc21	80	74	33	101	82	47	i	i	GSTO1 confirm=88;LYPLA1 confirm=66;LYPLA2 conf=90
Cc1nn(Cc2ccccc2)c2c1C(c1ccco1)C(C#N)=C(N)O2 (centres undefined)	i	i	i	i	i	i	nt	nt
COc1ccc([N+](=O)[O-])cc1/C=N/NC(=O)Cc1ccccc1	i	i	i	i	i	i	nt	nt
O=C1C(Cl)=C(N2CCN(c3ccccc3[N+](=O)[O-])CC2)C(=O)c2ccccc21	i	30	i	82	i	58	32	44	Fam108b inh=i;GSTO1 confirm=88
N#CCN(CC#N)C(=O)C1c2ccccc2Oc2ccccc21	87	91	77	i	105	75	i	i	LYPLA1 confirm=i;LYPLA2 conf=i
Cc1[nH]c2ccccc2c1N=Nc1cccc(C(=O)O)c1	i	i	i	i	i	i	nt	nt
COc1ccc2noc3c2c1C(=O)c1ccccc1-3	25	20	26	i	29	50	23	i	LYPLA1 confirm=21;LYPLA2 conf=i
COc1ccc(NC(=O)CSc2nnc(NC(=O)C3CC3)s2)cc1OC	i	i	i	i	i	i	nt	nt
Cc1ccc(OCCN(C)C(=O)C2CCC(=O)N(CC3CCCCC3)C2)cc1 (centres undefined)	i	i	i	i	i	i	nt	nt
CCN(CC)CCCNC(=O)C1c2ccccc2C(=O)N(CCOC)C1c1ccc(F)cc1 (centres undefined)	i	i	i	i	i	i	nt	nt
COC(=O)C1CCN(C(=O)CN2C(=O)NC3(CCC(C)CC3)C2=O)CC1 (centres undefined)	nt	nt	nt	nt	nt	i	nt	nt
COCCCNc1c2c3c(cccc3[nH]c1=O)C(=O)c1ccccc1-2	105	106	124	79	126	112	131	113	Fam108b inh=i;GSTO1 confirm=92;LYPLA1 confirm=101;LYPLA2 conf=97
COc1cccc(OCCn2cc(/C=N/NC(=O)c3ccncc3)c3ccccc32)c1	i	25	i	i	i	50	i	i
O=C(CSc1nc2[nH]ncc2c(=O)n1-c1ccccc1Br)NCc1ccccc1Cl	i	i	i	i	i	i	nt	nt
O=c1c(O)cccc2cc(O)c(O)c(O)c12	i	49	i	51	i	63	31	i	Fam108b inh=i;GSTO1 confirm=72
SMILES	LYPLA1 inh	Fam108B counter	PME-1 primary	GSTO1 counter	LYPLA2 counter	PREPL inhibitor	Fam108b inh conf	PREPL inh cf	others
O=C(Nc1ccc(Cl)cc1)Nc1ccc2c(c1)N1CCN=C1S2	i	22	i	i	i	58	i	i
CC1=NN(c2nc(-c3ccc(C)cc3)cs2)C(=O)C1N=Nc1cccc(O)c1 (centres undefined)	i	i	i	i	i	i	nt	nt
O=c1c(O)c(-c2cc(O)c(O)c(O)c2)oc2cc(O)cc(O)c12	i	31	i	79	i	90	i	55	GSTO1 confirm=48
O=C(CCNC(=O)c1ccc([N+](=O)[O-])cc1)Oc1ccc(F)c(F)c1	nt	nt	nt	nt	nt	i	nt	nt
COc1ccc(/C=N/Nc2cc(C)nc3ccc(Br)cc23)cc1	i	20	35	i	i	56	i	52
COc1ccc2nc(C)cc(N/N=C/c3cccc(OC)c3O)c2c1	i	19	i	i	i	64	i	59
O=C(COC(=O)c1cc(S(=O)(=O)N2CCOCC2)ccc1Cl)NCc1ccccc1	nt	nt	nt	nt	nt	i	nt	nt
COc1cccc2c1C(=O)c1c(O)c3c(c(O)c1C2=O)C[C@@](O)(C(C)=O)C[C@@H]3O[C@H]1C[C@H](N)[C@H](O)[C@H](C)O1	nt	nt	nt	nt	nt	nt	nt	nt	Fam108b inh=i
Cc1cc(C(=O)CSc2nnnn2C)c(C)n1Cc1ccco1	i	i	i	i	i	i	nt	nt
c1ccc2c(c1)nc(Nc1ccc3c(c1)OCO3)c1nnnn12	i	23	i	i	i	47	i	45
CC1CCN(C2=C(NS(=O)(=O)c3ccc(Cl)cc3)C(=O)c3ccccc3C2=O)CC1	i	i	i	i	i	i	nt	nt
Brc1csc(/C=N/Nc2nc3ccccc3s2)c1	i	32	31	i	i	54	37	i
